# Experimental data: the supplement of paper PMC6555819
# System: LXRa homodimer (NR concentration 270 nM)
# Test: PBM binding z-score (relative to random genomic background probes); higher = stronger binding; sequences stand for … in GC…GCGATTGACAGCGTAGAATGAAGG
# Summary of the method: (§1)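 Scanned fluorescence from custom Agilent 4×180K protein-binding microarrays was regression-normalized. Binding z-scores use random background probes as reference. Ligand-free nuclear receptor dimers were incubated on the arrays for 1 h and detected with antibodies against each partner (one per run).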
row,Sequence,PBM binding z-score
1,ATACCAAGGTGATCGTGAGGTCCTTGATACTAAC,-0.204
2,ACAATGAGGTTATACGTAGATCAGGGAAGAAAGT,-0.0615
3,AGAACGAGGGCAATGAGGTGATAGCACGGGTGGC,-0.43
4,GGAACGAGGGCATTCGAGTTGATAACATGGCGAT,-0.0799
5,TCGAGTAGGTTACCAATGGGGCATTAAGCTTTCT,-0.459
6,CCTACTGGGCCATTCAGAGGTCGTTGATCATATG,0.735
7,GGAATGAGGGCATTCGAGTTGATAGCATGGCGAT,-0.453
8,ATATCTAGGTTAAGGGTCATTCAGGTTGGTTCGC,3.85
9,CCTGCTAGGTGAATGGTCAGCTAAAGCAGCTCGC,-0.807
10,CGAACGAGGGCATGAGTTGATAGCGAATGCCGAT,-0.522
11,TTACCAAGGTGAGCTGTGGTCGTTGATCCAACTC,-0.583
12,CCTATTAGTTGACCATAAGGGCAACCGTAGCTCG,0.502
13,ATCACTAGGTAAAAGTTCAGTGAATCCCGAGGAT,1.23
14,AGAATGAGGTTAAGCTCAGGGAAACAGAATACAT,-0.491
15,TAGCCTAGGTCATTAGGCCAGTATAGTACGCATC,0.7
16,AGTCAAAGTACATCTAGGTAACGTAAGATATGCT,-0.145
17,CAAACTAGATCAAGAGGTCAAAGTCCGCTTCCCG,6.71
18,GGAACGAGGGCAAAGTTGATAGTATCTGTCGACG,-0.348

# System: LXRb:RXRa (NR concentration 270 nM, RXRa partner concentration 90 nM)
# Test: as above
# Summary of the method: as §1
row,Sequence,PBM binding z-score
1,ACCGAAAGGTCGAGGTGAGTATAGAGAAAGGGAA,2.69
2,CCTAGCAGGCCAATCTGGGTCACTCATGGCTTGA,0.376
3,CCTTACGGGTCACTCCAGGTTATAGCATCGGAGT,5.36
4,CGAATTAGGTCATCCAGGACAGTGAATACATTGA,2.55
5,CAAACTAGGTCAAAGTCAAAGTCGGTTTGTGCCA,2.64
6,TCTTGTAGATCAAACGTTAAGAAAGCCGAAGCCT,0.18
7,TCTTGTAGATCAACAGGAGGTTAGGAAAGATCGA,0.179
8,CAAACTAGGTCAAGAGTTCAAAGTCCGCTTCCCG,4.15
9,CCCAGTAGGTTATGGGGCATTCAGGCAACGGTGA,-0.0107
10,CGTCCAATGTCAGCAGGTCAGTGAAAGCGACGTG,0.392
11,ATCGAAAGGACGACGAGGTGAGTATACACCGTTT,-0.324
12,ATATGCAGGTTAGCTGGGGTCATTCAGACTAGGC,4.92
13,TTACCAAGGTGAAGGTCGTTGACCCCTCTGTAGA,4.5
14,CCTTACGGGTCACGAGGTTAAAGCACGACGAGCG,4.3
15,GCGACTGGGGCAAAGCAGGTTAACATAAGGTTGG,0.261
16,ATATGTAGGTTATCGGGTCATTGAGTTTGCGCAT,2.94
17,CCTAGCTGGTCAGGAGGTCACACACCGGATATGA,3.21
18,TCTTGTAGATCCATAGAGGTTAAGAAAGTGCGCT,1.43
19,TAGCCTGGGTCATTGGGCCAGTATAGTACGCATC,1.36
20,TTACCAAGGTGAAGGTCTTTGATCCCTCTGTAGA,0.371

row,Sequence,PBM binding z-score
1,ACAAGTTGGTCAGCTGAGGTCACACACAATTCGG,3.77
2,CGCACTAGGTCAAGGACAGTGAATCTCCGCACGC,1.46
3,ATACCAAGGTGATCGTGAGGTCCTTGATACTAAC,0.177
4,ACAATGAGGTTATACGTAGATCAGGGAAGAAAGT,1.59
5,AGAACGAGGGCAATGAGGTGATAGCACGGGTGGC,-0.215
6,GGAACGAGGGCATTCGAGTTGATAACATGGCGAT,0.415
7,TCGAGTAGGTTACCAATGGGGCATTAAGCTTTCT,0.663
8,CCTACTGGGCCATTCAGAGGTCGTTGATCATATG,0.964
9,GGAATGAGGGCATTCGAGTTGATAGCATGGCGAT,0.478
10,ATATCTAGGTTAAGGGTCATTCAGGTTGGTTCGC,4.75
11,CCTGCTAGGTGAATGGTCAGCTAAAGCAGCTCGC,-0.625
12,CGAACGAGGGCATGAGTTGATAGCGAATGCCGAT,-0.0069
13,TTACCAAGGTGAGCTGTGGTCGTTGATCCAACTC,-0.347
14,CCTATTAGTTGACCATAAGGGCAACCGTAGCTCG,0.478
15,ATCACTAGGTAAAAGTTCAGTGAATCCCGAGGAT,0.945
16,AGAATGAGGTTAAGCTCAGGGAAACAGAATACAT,1.79
17,TAGCCTAGGTCATTAGGCCAGTATAGTACGCATC,1.88
18,AGTCAAAGTACATCTAGGTAACGTAAGATATGCT,-0.0982
19,CAAACTAGATCAAGAGGTCAAAGTCCGCTTCCCG,5.21
20,GGAACGAGGGCAAAGTTGATAGTATCTGTCGACG,0.972

# System: LXRb homodimer (NR concentration 270 nM)
# Test: as above
# Summary of the method: as §1
row,Sequence,PBM binding z-score
1,ACCGAAAGGTCGAGGTGAGTATAGAGAAAGGGAA,0.235
2,CCTAGCAGGCCAATCTGGGTCACTCATGGCTTGA,-1.09
3,CCTTACGGGTCACTCCAGGTTATAGCATCGGAGT,0.226
4,CGAATTAGGTCATCCAGGACAGTGAATACATTGA,0.231
5,CAAACTAGGTCAAAGTCAAAGTCGGTTTGTGCCA,1.02
6,TCTTGTAGATCAAACGTTAAGAAAGCCGAAGCCT,-0.0447
7,TCTTGTAGATCAACAGGAGGTTAGGAAAGATCGA,-0.324
8,CAAACTAGGTCAAGAGTTCAAAGTCCGCTTCCCG,1.05
9,CCCAGTAGGTTATGGGGCATTCAGGCAACGGTGA,-0.618
10,CGTCCAATGTCAGCAGGTCAGTGAAAGCGACGTG,-0.161
11,ATCGAAAGGACGACGAGGTGAGTATACACCGTTT,-0.355
12,ATATGCAGGTTAGCTGGGGTCATTCAGACTAGGC,0.363
13,TTACCAAGGTGAAGGTCGTTGACCCCTCTGTAGA,-0.739
14,CCTTACGGGTCACGAGGTTAAAGCACGACGAGCG,0.192
15,GCGACTGGGGCAAAGCAGGTTAACATAAGGTTGG,-1.01
16,ATATGTAGGTTATCGGGTCATTGAGTTTGCGCAT,1.33
17,CCTAGCTGGTCAGGAGGTCACACACCGGATATGA,0.171
18,TCTTGTAGATCCATAGAGGTTAAGAAAGTGCGCT,0.453
19,TAGCCTGGGTCATTGGGCCAGTATAGTACGCATC,-0.556
20,TTACCAAGGTGAAGGTCTTTGATCCCTCTGTAGA,-0.742

row,Sequence,PBM binding z-score
1,ACAAGTTGGTCAGCTGAGGTCACACACAATTCGG,0.506
2,CGCACTAGGTCAAGGACAGTGAATCTCCGCACGC,0.1
3,ATACCAAGGTGATCGTGAGGTCCTTGATACTAAC,-0.319
4,ACAATGAGGTTATACGTAGATCAGGGAAGAAAGT,0.813
5,AGAACGAGGGCAATGAGGTGATAGCACGGGTGGC,-0.118
6,GGAACGAGGGCATTCGAGTTGATAACATGGCGAT,-0.451
7,TCGAGTAGGTTACCAATGGGGCATTAAGCTTTCT,-1.11
8,CCTACTGGGCCATTCAGAGGTCGTTGATCATATG,-0.712
9,GGAATGAGGGCATTCGAGTTGATAGCATGGCGAT,-0.43
10,ATATCTAGGTTAAGGGTCATTCAGGTTGGTTCGC,2.55
11,CCTGCTAGGTGAATGGTCAGCTAAAGCAGCTCGC,-0.989
12,CGAACGAGGGCATGAGTTGATAGCGAATGCCGAT,-0.724
13,TTACCAAGGTGAGCTGTGGTCGTTGATCCAACTC,-1.27
14,CCTATTAGTTGACCATAAGGGCAACCGTAGCTCG,0.7
15,ATCACTAGGTAAAAGTTCAGTGAATCCCGAGGAT,0.59
16,AGAATGAGGTTAAGCTCAGGGAAACAGAATACAT,-0.626
17,TAGCCTAGGTCATTAGGCCAGTATAGTACGCATC,0.111
18,AGTCAAAGTACATCTAGGTAACGTAAGATATGCT,-0.223
19,CAAACTAGATCAAGAGGTCAAAGTCCGCTTCCCG,1.87
20,GGAACGAGGGCAAAGTTGATAGTATCTGTCGACG,-0.379
